Seven compounds from PubChem BioAssay (NCATS) can be followed below.

Unmarked numbers belong to inactive results. Inconclusive results are not listed. Calls of active or inactive are those of the source. Unless noted, the call rests on the fitted dose curve; in most records, active means well fitted curve in either direction with a large enough effect (not every such curve was filed as active); inconclusive means small, poorly fitted or top-dose-only effect, or another doubt; inactive means flat fitted curve, though single readings scatter.

Experiment [1] deals with Lysosomal acid glucosylceramidase (Homo sapiens) (UniProt P04062). The experiment in a line: Glucocerebrosidase-p2 (AID 348; in the data active means potency below about 10 µM; further: potency means the concentration at half of the fitted maximal effect). The settings on record: purified GBA, blue fluorogenic substrate, 40 min. The essentials:
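Normal human glucocerebrosidase (0.2 nM) with blue fluorogenic substrate (80 uM final) in citrate/phosphate pH 5.9 with 10mM sodium taurocholate, 0.01% tween-20; 40 min RT, NaOH/glycine stop; fluorescence Ex 365/Em 440; AC50 from a titration from 0.6 nM upwards.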

Experiment [2] can be described thus: AP1 Signaling Pathway (AID 357).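 Further: ME-180 reporter cells stimulated with EGF at its EC50 level; on the % scale 0 is the no-effect control and ±100 the full control effect.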 The following applies: ME-180 AP-1-bla reporter, EGF-induced, beta-lactamase ratio, 5 h; at 7.69 µM (top of the series) unless noted. The essentials:
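First, ME-180 AP-1-bla cells were cultured overnight at 37 °C in low-serum Opti-MEM. Next, titrated compounds with EC50 EGF were incubated 5 hours. Finally, CCF4 was added for 2.5 hours and the 460/530 nm ratio recorded.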

The target of experiment [3] is Cytochrome P450 1A2 (Homo sapiens) (UniProt P05177). The experiment in a line: p450-cyp1a2 (AID 410; calls by dose curve; further: potency means the concentration at half of the fitted maximal effect). The settings on record: recombinant CYP1A2, luciferin-ME demethylation, luminescence; series mostly up to 57 µM. An outline of the steps: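 O-Demethylation of luciferin 6' methyl ether by human CYP1A2 is monitored as luciferase luminescence. Substrate sits at Km (100uM); enzyme is 20nM. Values are scaled to 57 uM furafylline as maximal inhibition.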

The nature of experiment [4]: NFAT Signaling Pathway (AID 444).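 Further: carbachol stimulus at about its EC50 of 1 µM final; on the % scale 0 is the no-effect control and ±100 the full control effect.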 The following applies: Jurkat NFAT-bla M1, carbachol, beta-lactamase ratio, 5 h; at 7.69 µM (top of the series) unless noted. An outline of the steps:
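Read-out: CCF4 FRET ratio (460 nm/530 nm) after 1 h RT dye loading, used for %activity and AC50 from titration series. Cells: Jurkat NFAT-β-lactamase/M1 line, treated with compound plus 1 uM carbachol for 5 h, 37 °C.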

Experiment [5] is described as follows: Stat Signaling Pathway (AID 446).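 Further: ME-180 cervical cancer cells given 40 pM IL-6 alongside compound; SIE-controlled beta-lactamase reporter measured as 460/530 nm FRET emission ratio; on the % scale 0 is the no-effect control and ±100 the full control effect.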 The settings on record: ME-180 (cervical carcinoma) SIE beta-lactamase reporter, IL-6 stimulated, 5 h; at 7.69 µM (top of the series) unless noted. The essentials: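 Normalization used AC90 stimulation (300 pM IL-6) and AC90 inhibition (125 nM pan-JAK inhibitor at 40 pM IL-6). The underlying signal is SIE-driven beta-lactamase in ME-180 cells after 5 h IL-6 exposure with compound.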

The target in experiment [6] is Glucocorticoid receptor (Homo sapiens) (UniProt P04150). Put plainly: GR-EFC Redistribution (AID 451; calls by dose curve; further: potency means the concentration at half of the fitted maximal effect). The following applies: CHO-K1 GR-EFC translocation, beta-gal luminescence, 2 h. The essentials:
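Translocation of GR-ED fusion to nuclear EA restores b-gal, read by luminescence after 1 h room-temperature detection. Engineered CHO-K1 biosensor cells, 1,000/well, exposed 2 h at 37 C to titrations up to 46 uM final.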

The target of experiment [7] is Mitogen-activated protein kinase 10 (Mus musculus) (UniProt Q61831). Put plainly: JNK3 AlphaScreen Assay (AID 530).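 Further: kinase came from lysate of stimulated human HepG2 cells; signal reports phosphorylation of biotinylated GST-cJun 1-79 at Ser73 with 10 µM ATP; on the % scale 0 is the no-effect control and ±100 the full control effect.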 The settings on record: JNK3 lysate, c-Jun phosphorylation; series mostly up to 57.1 µM. The essentials:
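qHTS titrations with 15 min compound pre-incubation before adding ATP (10 uM final). Read-out: AlphaScreen of Ser73-phosphorylated biotin-GST-cJun using HepG2 lysate JNK3 activated by IL-1β and TNFα.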

The target in experiment [8] is 3',5'-cyclic-AMP phosphodiesterase 4B (Homo sapiens) (UniProt Q07343). The experiment in a line: qHTS Assay for Inhibitors of PDE-IV (AID 607; active means well fitted activation curve with a large enough effect in the main read-out, with a control signal flat, not every such curve was filed as active; further: % of control where 0% means no effect). The following applies: HEK293 ACTOne CNG channel cells, membrane potential fluorescence; series mostly up to 22.9 µM. The essentials: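 HEK293 ACTOne cells with CNG channel (1000/well), endogenous PDE4; membrane potential dye, compounds up to 22.9 uM final. Fluorescence Ex 535/Em 590; RO 20-1724 (100 uM final) as reference.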
On the technique in general: qHTS replaces the single test concentration by a dilution series.

For experiment [9], the target named is Cytochrome P450 3A4 (Homo sapiens) (UniProt P08684). The experiment in a line: qHTS Assay for Activators of Cytochrome P450 3A4 (AID 885; active means well fitted curve in the direction sought with a large enough effect; an effect the other way counts as inactive or inconclusive; further: nearly all actives have a fitted effect of over 65% in size; further: potency means the concentration at half of the fitted maximal effect). The settings on record: recombinant CYP3A4, Luciferin-PPXE luminescence, 60 min; series mostly up to 57.1 µM. An outline of the steps:
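Human CYP3A4 dealkylates Luciferin-PPXE to luciferin, which luciferase detection converts to light. Substrate was at its KM (25uM), buffer 200mM KPO4, reaction 60 min at RT.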

The nature of experiment [10]: Primary qHTS for small molecule stabilizers of the endoplasmic reticulum resident proteome: Secreted ER Calcium Modulated Protein (SERCaMP) assay (AID 1508630; active means well fitted curve in the direction sought with a large enough effect; an effect the other way counts as inactive or inconclusive; further: on the % scale 0 is the no-effect control and ±100 the full control effect). The settings on record: SH-SY5Y GLuc-SERCaMP (Gaussia luciferase released on ER calcium loss) secretion, thapsigargin, luminescence; series mostly up to 38.4 µM. The essentials:
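The SH-SY5Y reporter protocol was run at 3 concentrations up to 38.3 uM (primary) or 11 concentrations (follow-up): 16 h compound, 100 nM thapsigargin for 4 h, then extracellular luciferase luminescence.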

Experiment [11] has as its target Cytochrome P450 3A4 (Homo sapiens) (UniProt P08684). The experiment in a line: qHTS Assay for Inhibitors and Substrates of Cytochrome P450 3A4 (AID 884; active means well fitted curve in the direction sought with a large enough effect; an effect the other way counts as inactive or inconclusive; further: on the % scale 0 is the no-effect control and ±100 the full control effect; nearly all actives have a fitted effect of over 50% in size). The settings on record: recombinant CYP3A4, Luciferin-PPXE luminescence; series mostly up to 57.1 µM. An outline of the steps: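 Luminescent readout of luciferin produced by CYP3A4 (20 nM) dealkylation of Luciferin-PPXE, 25 uM (its KM). NADPH-driven reaction ran 60 min at RT after 10 min compound preincubation; data scaled to 57 uM ketoconazole as 100% inhibition.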

Sequence of Cytochrome P450 3A4 (Homo sapiens) (P08684 whole entry, looked up): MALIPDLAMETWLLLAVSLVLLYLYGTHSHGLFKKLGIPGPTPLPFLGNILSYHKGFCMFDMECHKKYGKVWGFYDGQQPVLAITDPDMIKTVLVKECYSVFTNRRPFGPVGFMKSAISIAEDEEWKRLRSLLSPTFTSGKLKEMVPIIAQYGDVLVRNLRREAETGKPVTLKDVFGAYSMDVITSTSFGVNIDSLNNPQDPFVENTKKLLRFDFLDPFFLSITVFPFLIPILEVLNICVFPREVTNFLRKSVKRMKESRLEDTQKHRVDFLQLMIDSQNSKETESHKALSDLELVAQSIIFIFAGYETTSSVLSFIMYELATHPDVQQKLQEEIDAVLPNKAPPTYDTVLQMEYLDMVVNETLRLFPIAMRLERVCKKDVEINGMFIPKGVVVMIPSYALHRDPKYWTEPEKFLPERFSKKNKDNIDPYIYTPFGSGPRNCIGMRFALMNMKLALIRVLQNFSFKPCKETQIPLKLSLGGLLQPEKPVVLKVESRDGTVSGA
Sequence of Glucocorticoid receptor (Homo sapiens) (P04150 whole entry, looked up, the tested form may be a part): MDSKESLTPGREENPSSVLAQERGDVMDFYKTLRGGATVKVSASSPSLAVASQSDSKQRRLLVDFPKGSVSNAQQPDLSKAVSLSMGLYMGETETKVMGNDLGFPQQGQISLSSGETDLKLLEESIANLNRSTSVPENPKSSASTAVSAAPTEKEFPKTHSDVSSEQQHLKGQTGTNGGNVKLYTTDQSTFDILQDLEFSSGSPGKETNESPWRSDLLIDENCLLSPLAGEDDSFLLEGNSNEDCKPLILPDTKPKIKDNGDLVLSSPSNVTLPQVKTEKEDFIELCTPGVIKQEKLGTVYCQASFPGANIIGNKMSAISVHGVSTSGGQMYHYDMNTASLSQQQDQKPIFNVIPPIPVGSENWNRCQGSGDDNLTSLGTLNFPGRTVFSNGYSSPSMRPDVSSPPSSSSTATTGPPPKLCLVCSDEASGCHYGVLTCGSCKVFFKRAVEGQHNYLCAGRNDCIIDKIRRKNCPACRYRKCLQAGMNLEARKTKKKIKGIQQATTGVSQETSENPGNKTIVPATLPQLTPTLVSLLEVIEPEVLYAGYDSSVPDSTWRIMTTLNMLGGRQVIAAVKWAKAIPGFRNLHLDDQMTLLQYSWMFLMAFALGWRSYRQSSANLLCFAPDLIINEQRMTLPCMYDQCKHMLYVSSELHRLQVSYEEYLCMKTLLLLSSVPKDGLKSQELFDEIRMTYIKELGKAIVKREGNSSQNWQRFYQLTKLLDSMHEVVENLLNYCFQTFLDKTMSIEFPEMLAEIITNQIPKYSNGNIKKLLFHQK
Sequence of 3',5'-cyclic-AMP phosphodiesterase 4B (Homo sapiens) (Q07343 whole entry, looked up): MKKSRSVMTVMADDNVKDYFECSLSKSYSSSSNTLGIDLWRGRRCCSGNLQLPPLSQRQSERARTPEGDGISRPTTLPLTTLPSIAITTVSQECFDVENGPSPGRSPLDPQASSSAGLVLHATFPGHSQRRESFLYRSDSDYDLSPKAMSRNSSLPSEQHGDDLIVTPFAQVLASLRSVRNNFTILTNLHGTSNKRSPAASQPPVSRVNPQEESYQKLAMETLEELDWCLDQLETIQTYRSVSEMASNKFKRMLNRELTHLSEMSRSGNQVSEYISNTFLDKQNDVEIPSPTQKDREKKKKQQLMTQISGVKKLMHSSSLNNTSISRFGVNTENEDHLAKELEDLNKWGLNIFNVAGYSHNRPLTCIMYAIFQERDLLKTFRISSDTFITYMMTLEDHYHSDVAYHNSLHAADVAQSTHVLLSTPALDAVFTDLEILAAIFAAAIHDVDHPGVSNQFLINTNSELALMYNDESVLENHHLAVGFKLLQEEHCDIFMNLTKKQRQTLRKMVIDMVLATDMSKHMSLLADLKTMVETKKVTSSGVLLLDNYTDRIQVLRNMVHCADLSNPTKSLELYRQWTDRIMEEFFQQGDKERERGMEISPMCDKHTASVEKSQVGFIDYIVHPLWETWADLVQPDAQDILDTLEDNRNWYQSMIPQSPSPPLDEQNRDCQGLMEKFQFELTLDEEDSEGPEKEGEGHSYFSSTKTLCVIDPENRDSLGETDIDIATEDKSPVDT
Sequence of Cytochrome P450 1A2 (Homo sapiens) (P05177 whole entry, looked up): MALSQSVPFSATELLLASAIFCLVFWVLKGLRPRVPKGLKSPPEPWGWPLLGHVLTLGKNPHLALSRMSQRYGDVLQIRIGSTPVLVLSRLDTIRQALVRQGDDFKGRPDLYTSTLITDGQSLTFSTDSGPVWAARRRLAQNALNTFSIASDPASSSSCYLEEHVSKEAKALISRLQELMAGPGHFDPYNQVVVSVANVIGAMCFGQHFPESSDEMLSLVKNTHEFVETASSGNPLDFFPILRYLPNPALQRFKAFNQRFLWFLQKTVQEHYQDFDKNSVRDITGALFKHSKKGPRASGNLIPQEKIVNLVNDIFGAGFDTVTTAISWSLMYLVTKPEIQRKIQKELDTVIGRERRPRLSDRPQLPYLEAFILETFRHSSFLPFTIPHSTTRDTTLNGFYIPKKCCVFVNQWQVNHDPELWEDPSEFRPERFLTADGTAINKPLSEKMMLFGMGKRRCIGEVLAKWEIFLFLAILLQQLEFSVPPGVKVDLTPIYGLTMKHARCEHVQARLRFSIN
Sequence of Lysosomal acid glucosylceramidase (Homo sapiens) (P04062 whole entry, looked up): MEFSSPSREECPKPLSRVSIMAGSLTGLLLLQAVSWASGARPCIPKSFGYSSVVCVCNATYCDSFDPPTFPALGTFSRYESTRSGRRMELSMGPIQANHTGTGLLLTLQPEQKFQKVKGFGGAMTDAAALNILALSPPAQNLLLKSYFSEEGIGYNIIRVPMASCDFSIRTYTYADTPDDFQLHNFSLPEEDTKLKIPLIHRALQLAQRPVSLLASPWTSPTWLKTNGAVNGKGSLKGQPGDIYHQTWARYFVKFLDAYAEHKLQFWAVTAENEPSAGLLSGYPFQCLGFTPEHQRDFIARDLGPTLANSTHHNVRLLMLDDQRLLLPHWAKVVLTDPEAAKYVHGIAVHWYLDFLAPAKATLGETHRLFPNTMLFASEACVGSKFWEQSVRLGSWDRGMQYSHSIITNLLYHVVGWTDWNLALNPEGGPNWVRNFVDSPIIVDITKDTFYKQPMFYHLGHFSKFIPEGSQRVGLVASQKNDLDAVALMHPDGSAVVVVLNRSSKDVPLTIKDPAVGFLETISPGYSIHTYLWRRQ

On to `COc1ccc(NC(=O)N2CC3(CCN(S(=O)(=O)c4ccccc4)CC3)C2)cc1`, for which the Potency is above 11.4 µM in [1] and above 46 µM in [6]. Moreover, the values for the activity change, negative = inhibition in [2] and in [4] were -1.69% and 10.6%, respectively. For the same compound, the Potency entry in experiment [3], in experiment [7], in experiment [8] and in [9] was “inactive” throughout. Further, the activity, negative = inhibition in experiment [5] was -2.28%. For the same compound, the result in experiment [10] was inactive.
With `COc1ccc(C(=O)N2CCC3(CC2)CCN(c2ncccn2)CC3)cc1`, the results for the Potency in experiment [1], in experiment [6] and in [9] were above 11.4 µM, above 46 µM and 5.01 µM (active), respectively. For the same compound, the values for the activity change, negative = inhibition in [2] and in experiment [4] were 3.18% and 0.535%, respectively. In addition, the Potency entry in experiment [3], in [7], in [8] and in experiment [11] was “inactive” each time. In [5], the activity, negative = inhibition was 4.32%. Further, the result in experiment [10] was inactive.
In the case of `O=C(c1cccc(F)c1)N1CCC2(CC1)CN(c1ccc(-c3ccccc3)cc1)C2`, the results for the Potency in experiment [1], in [6] and in experiment [9] were above 11.4 µM, above 46 µM and 2.51 µM (active), respectively. In addition, the activity change, negative = inhibition is 9.76% in [2] and -5.75% in experiment [4]. The Potency entry in [3], in experiment [7], in [8] and in experiment [11] was “inactive” each time. Moreover, in experiment [5], the activity, negative = inhibition is -20.4%. Further, the outcome in experiment [10] was inactive.
For the compound `COc1ccc(NC(=O)N2CC[C@@]3(CCCN(C(=O)c4c(C)noc4C)C3)C2)cc1`, the Potency is above 11.4 µM in [1] and above 46 µM in experiment [6]. Also, the figures for the activity change, negative = inhibition in experiment [2] and in experiment [4] were -9.74% and -10.6%, respectively. Besides, the Potency result in experiment [3], in [7], in experiment [8] and in [9] was “inactive” in each case. In addition, the activity, negative = inhibition in experiment [5] is -10.2%. In addition, the result in experiment [10] was inactive.
In the case of `COc1ccc(C(=O)N2CCC3(CCN(Cc4ccncc4)CC3)CC2)cc1`, the Potency was above 11.4 µM in experiment [1] and above 46 µM in [6]. The activity change, negative = inhibition is -7.79% in experiment [2] and -24.2% in experiment [4]. For the same compound, the Potency entry in experiment [3], in experiment [7], in [8] and in [9] was “inactive” each time. The activity, negative = inhibition in experiment [5] is 11.1%. Moreover, the result in experiment [10] was inactive.
Take `COC(=O)N1CCC2(CCCN(C(c3ccccc3)c3ccccc3)C2)CC1`: the Potency in experiment [1] is above 11.4 µM; in experiment [3], 15.8 µM (active); in experiment [6], above 46 µM. For the same compound, the activity change, negative = inhibition in experiment [2] was 11.9%; in experiment [4] it was -16.3%. The activity, negative = inhibition in experiment [5] was 13.3%. Also, the Potency result in experiment [7], in experiment [8] and in experiment [9] was “inactive” each time. Further, the outcome in [10] was inactive.
With `CS(=O)(=O)N1CCC2(CCCN(C(=O)Nc3cccc(F)c3)C2)CC1`, the Potency in experiment [1] is above 11.4 µM; in experiment [6], above 46 µM. Further, the activity change, negative = inhibition in experiment [2] is 3.4%; in experiment [4], 10.8%. Also, the Potency result in [3], in experiment [7], in experiment [8] and in experiment [9] was “inactive” throughout. Besides, the activity, negative = inhibition in [5] was -4.84%. Besides, the outcome in [10] was inactive.
